S2 tox – reduces viability in counter-screen for ATXN expression inhibitors; S2 cells (HEK-293 line with an ATXN2-luciferase reporter) viability, CellTiter-Fluor protease fluorescence, 24 h; Potency, µM (highest dose often 56.7 µM), hits mostly cytotoxic; 0.49% of 400,000 active; AID 651635; also: nearly all actives have a fitted effect of over 40% in size
HepG2 viability – HepG2 cytotoxicity, counter-screen for TGF-b inhibitors; HepG2 CAGA-GFP viability, ATP luminescence, 18 h; Potency, µM (highest dose often 46.1 µM), most hits filed as cytotoxic; 0.76% of 410,000 active; AID 588856
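CellTiter-Glo luminescence gave cytotoxicity after 18 hours at 37 degrees C. The cells were HepG2 CAGA-GFP in 1% FBS DMEM, stimulated with 500 pg/mL TGF-beta after compound addition. %Activity was normalised to no-cell wells (complete cell-killing) and DMSO (no toxicity), and curves were fitted and classified.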
uPA generation – cell surface uPA generation inhibition | cell surface uPA generation assay, qHTS | 0.31% of 330,000 active | Potency, µM (top dose mostly 38.3 µM), hits mostly inhibitors; active = well fitted inhibition curve with a large enough effect; inconclusive = small, poorly fitted or top-dose-only effect; inactive = no such curve, though single readings can be large or run the other way; tested in mouse RAW 264.7 cells; also: nearly all actives have a fitted effect of over 55% in size
ATXN2 expr inh – inhibitors of ATXN2 expression. Potency, µM (top dose mostly 57 µM), usual class: inhibitors. HEK-293 ATXN2-luciferase reporter, luminescence, 24 h. 0.72% of 360,000 active; also: nearly all actives have a fitted effect of over 55% in size
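qHTS (up to 57 uM final) was run with 24 h compound exposure of reporter cells at 37 °C. Each well was multiplexed: SteadyGlo luminescence measured ATXN2-luciferase expression after a fluorogenic Gly-Phe-AFC viability readout (25 uM final).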
Giardia killer – kills Giardia lamblia. activity change, % at 7.66 µM, hits read low. 0.15% of 340,000 active. Giardia lamblia trophozoite viability. AID 540267; in the data active = activity change below about -80%; inconclusive = between about -30% and that limit;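 also: parasites exposed to compound for two days anaerobically before the ATP read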
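Compounds were tested on trophozoites seeded at 100 cells/well and held 48 hrs at 37 deg C anaerobically. An ATP-based luminescent kit measured the remaining live cells.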
TGFb inhibitor – TGF-b pathway inhibition; 1.2% of 410,000 active; Potency, µM (doses to about 46.1 µM), most hits filed as inhibitors; HepG2 CAGA-GFP TGF-b/SMAD3 reporter, GFP fluorescence, 18 h; TGF-beta stimulated, 500 pg/mL final; also: nearly all actives have a fitted effect of over 65% in size
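Inhibition of TGF-beta-driven CAGA-GFP reporter expression in HEPG2 cells is measured by cellular GFP fluorescence after 18 h stimulation with 500 pg/mL recombinant TGF-beta in 1% FBS medium at 37 degrees C.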
Numbers stand for hits; – = inactive; ? = inconclusive; · = no result given. A selection: hits, their analogues and other compounds. The true share with any hit is near 2.6%. Unless noted, calls follow the shape of the dose curve; as a rule, active = well fitted curve in the direction sought with a large enough effect; inconclusive = small, poorly fitted or top-dose-only effect, or another doubt; inactive = no such curve, though single readings can be large; an effect the other way counts as inactive or inconclusive.

SMILES	S2 tox	HepG2 viability	uPA generation	ATXN2 expr inh	Giardia killer	TGFb inhibitor
Oc1ccccc1Nc1nc(NCc2ccccc2)c2ccccc2n1	–	–	·	?	–	11µM
COc1ccc(Cn2c(C(=O)O)c(CNCc3ccco3)c3ccc(C)cc32)cc1	7.94µM	–	·	–	·	–
Cc1cc2c(c(-c3ccc(Cl)cc3)c1)OC(CNC(=O)Cc1c(C)noc1C)C2 (stereo not given)	–	·	·	·	·	·
Cc1cc(Nc2cccc(C(F)(F)F)c2)nc2ccc(NC(=O)c3cncc(Br)c3)cc12	·	10µM	·	·	·	?
COCCCn1c(-c2ccc(S(=O)(=O)N3CCOCC3)cc2)csc1=Nc1ccccc1	?	–	–	31.6µM	–	–
CC1(C)C[C@H](O)[C@]2(CO)CC[C@]3(C)C(=CCC4[C@@]5(C)CC[C@H](O)C(C)(C)C5CC[C@]43C)[C@@H]2C1 (stereo not given in full)	–	–	–	–	–	–
O=P(CCCCCCCCCP(=O)(c1ccccc1)c1ccccc1)(c1ccccc1)c1ccccc1	22.4µM	–	–	25.1µM	–	?
O=S(=O)(c1cccc(Br)c1)N1CCN(c2nc(-c3cccs3)nc3ccccc23)CC1	·	–	·	·	–	–
O=C(O)c1cccc(COc2ccc(CO)cc2Cl)c1	–	–	?	0.28µM	–	–
COc1ccc(CNC(=O)c2ccc3nc(CCc4ccccc4)oc3c2)cc1OC	?	–	·	28µM	·	–
CN(C)c1ccc(/C=C/c2ccc3cc(N(C)C)ccc3n2)cc1	·	–	·	·	·	–
CC(C)(C)c1nnc(NS(=O)(=O)c2ccc(N)cc2)s1	–	·	·	–	·	·
CCCSc1ncc(Cl)c(C(=O)Nc2ccc(S(=O)(=O)N(C)c3ccccc3)cc2)n1	·	–	·	·	·	·
O=C(N/N=C/c1ccc(F)cc1)c1cc(-c2ccccn2)nc2ccccc12	–	–	?	–	–	–
COc1ccc(CNC(=O)c2cnn(-c3ccc(OC)cc3)c2C2CCN(C(=O)OC(C)(C)C)CC2)cc1	·	–	·	·	·	11µM
CN(N=Cc1ccccc1O)c1ccc2ccccc2n1	–	–	·	·	·	–
Cc1c(Cl)cccc1Nc1nc(NCCO)c2ccccc2n1	–	–	–	–	–	11µM
COc1ccc(-c2c(-c3ccc(OC)c(C)c3O)n[nH]c2C)cc1	·	–	–	?	–	14µM
CC(C)CC1C(=O)N(Cc2cn(CCC3OCCO3)nn2)CCS(=O)(=O)N1Cc1ccc(-c2ccc(Cl)c(Cl)c2)cc1 (stereo not given)	·	–	·	?	·	11µM
O=C(OCC(F)(F)F)c1cccc(COc2ccc3ccccc3c2)c1	–	–	–	2µM	–	–
CN(C)c1ccc(/C=C/c2ccnc3ccc(-c4ccccc4)cc23)cc1	·	–	·	·	·	–
CC1CCN(c2ccc(-c3cccc(NC(=O)C(F)(F)F)c3)nn2)CC1	–	20µM	–	?	-84	–
O=[N+]([O-])c1ccc(Sc2cccc[n+]2[O-])c2nonc12	·	–	?	5.32µM	–	1.26µM
CCN1C(=O)c2ccccc2Sc2ccc(C(=O)NCCCN3CCOCC3)cc21	–	–	–	·	–	–
COc1ccc(Cl)cc1-c1cc2c(c(OC)c1)OCCN(Cc1cccn1-c1nccs1)C2	–	·	·	·	·	·
SMILES	S2 tox	HepG2 viability	uPA generation	ATXN2 expr inh	Giardia killer	TGFb inhibitor
COc1ccc(NC(=O)c2ccc(Br)o2)cc1	–	–	–	–	–	?
CCCCCOc1ccc(C2SC(=O)NC2=O)cc1OCC (stereo not given)	–	·	·	–	·	·
O=C1NC(Cc2ccc(O)cc2)c2nc3ccc(F)cc3c(=O)n2-c2cc3ccccc3cc21 (stereo not given)	14.1µM	–	·	?	·	?
CC(C)C[C@@H](C=O)NC(=O)[C@H](CC(C)C)NC(=O)[C@H](CC(C)C)NC(=O)OCc1ccccc1	·	·	·	1.1µM	·	·
C/C=C(\C)C(=O)OC1c2c(ccc3ccc(=O)oc23)OC(C)(C)C1OC(C)=O (stereo not given)	?	–	–	–	–	–
Cc1c(Cl)ccc2c1NC(=O)[C@]21N[C@@H](Cc2ccccc2)[C@H]2C(=O)N(c3ccc(F)cc3)C(=O)[C@H]21	?	–	–	–	–	10µM
Cc1ccsc1C1Cc2c(C(=O)NCc3cccnc3)c(=O)cc(C)n2-c2ccccc2S1 (stereo not given)	–	·	·	·	·	·

Bioassay records as filed in PubChem BioAssay.
